Shiga toxin inh = A qHTS for Small Molecule Inhibitors of Shiga Toxin. Vero cells, Shiga toxin protein synthesis inhibition reporter. inhibition, % at 38.7 µM. 290,000 tested, 9.2% active; in the data active = inhibition mostly above about 28%, no sharp cut-off; inactive = mostly below about 43%
HCMV inh = qHTS Assay for inhibitors of the human cytomegalovirus (HCMV) | activity change, negative = inhibition, % at 57.5 µM | 410,000 tested, 4.5% active | HFF cells, HCMV-luciferase reporter, 72 h; stronger effect = lower value; in the data active = activity change below about -60%; inconclusive = no clear call, values can overlap the other calls; inactive = above about -39%
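Luciferase read-out from HCMV-luciferase-infected HFFs (MOI 1 PFU/cell) 72 h post infection at 37C; compounds added after 16 h cell attachment; activity normalized between buffer-only basal and Salinomycin (10uM) inhibitor controls.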
Pf growth 96h = Primary qHTS for delayed death inhibitors of the malarial parasite plastid, 96 hour incubation; AID 504834, 2011; P. falciparum luciferase reporter growth, 96 h; Potency, µM (highest dose often 28.7 µM), actives largely listed as inhibitors; 320,000 tested, 6.9% active
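Plates of compound plus infected erythrocytes (2% hematocrit, 0.05% parasitemia final) incubate 96 hours, 37 C, 5% CO2. Detection reagent added; reduced luminescence from the parasites' luciferase reporter flags inhibition.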
Pf growth 48h = Primary qHTS for delayed death inhibitors of the malarial parasite plastid, 48 hour incubation | P. falciparum luciferase growth in erythrocytes, 48 h | Potency, µM (top dose mostly 28.7 µM), most hits filed as inhibitors | 310,000 tested, 5.9% active | AID 504832, 2011
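Read-out is firefly luciferase luminescence from an integrated reporter in P. falciparum, so falling signal marks reduced parasite growth. Infected erythrocytes were at 2% hematocrit and 0.1% parasitemia (final) in Albumax-supplemented RPMI 1640.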
Cycloheximide cs = Cycloheximide Counterscreen for Small Molecule Inhibitors of Shiga Toxin; cell reporter, cycloheximide protein synthesis inhibition counterscreen; max response, %; 300,000 tested, 12% active; AID 2314, 2010; in the data active = max response mostly above about 13%, no sharp cut-off; inactive = mostly below about 14%; also: read at 38.3 µM for the half of the compounds with a filed dose
Large screens that a line does not name were inactive. In the library only some 20% were active in any assay of this set; here they are far more common. Unless noted, calls follow the shape of the dose curve; as a rule, active = well fitted inhibition curve with a large enough effect; inconclusive = small, poorly fitted or top-dose-only effect, or another doubt; inactive = no such curve, though single readings can be large or run the other way.

COc1ccc(NC(=O)c2sccc2C)cn1	Shiga toxin inh 89, Cycloheximide cs 43
CCn1c(C2CCN(S(=O)(=O)c3ccc(OC)cc3)CC2)n[nH]c1=S	none
Cc1c(NC(=S)N/C(=N/S(=O)(=O)c2ccccc2)c2ccccc2)c(=O)n(-c2ccccc2)n1C	none
Cc1cccc(N2CCN(Cc3nc(-c4ccc(F)cc4F)oc3C)CC2)n1	Pf growth 96h 10µM
CCOC(=O)[C@]12Cc3ccccc3[C@H]1N(CCC(=O)OC)C(=O)c1cc(OC)ccc12	HCMV inh -99 (no result: Shiga toxin inh, Pf growth 96h, Pf growth 48h, Cycloheximide cs)
COC(=O)c1ccc(COc2ccccc2[N+](=O)[O-])o1	Shiga toxin inh 73, Cycloheximide cs 45
O=C(N/N=C\c1ccc(OC(=O)c2cccs2)cc1)c1ccc(Cl)cc1	none
Cc1cccc(CC(C)NC(=O)CCc2nnc(CCCCc3ccccc3)o2)n1 (configuration not stated)	Pf growth 96h inconclusive
O=C(Nc1ccccc1)Nc1cc([N+](=O)[O-])ccc1F	HCMV inh inconclusive, Pf growth 96h inconclusive
CCc1ccccc1NC(=O)CSc1nccn1C	none (no result: Shiga toxin inh, Pf growth 96h, Pf growth 48h, Cycloheximide cs)
COc1ccc(CNC(=O)COC(=O)C(CCSC)NC(=O)c2ccco2)cc1OC (configuration not stated)	none (no result: Shiga toxin inh, Cycloheximide cs)
CN(C)c1oc(-c2ccc(Cl)cc2)nc1S(=O)(=O)c1ccccc1	HCMV inh inconclusive
Cc1ccc(-n2nc(CO)c(C(=O)NCc3ccccn3)n2)cc1C	none (no result: Shiga toxin inh, Pf growth 96h, Pf growth 48h, Cycloheximide cs)
COc1ccccc1/C=C/C=N/Nc1cccc(C(=O)O)c1	Shiga toxin inh 132, Cycloheximide cs 42
Cc1ccc(N2C(=O)CSC23C(=O)N(CC(=O)Nc2ccc(C(C)C)cc2)c2ccccc23)cc1C (configuration not stated)	none (no result: Shiga toxin inh, Pf growth 96h, Pf growth 48h, Cycloheximide cs)
CC(C)(C)c1ccc(S(=O)(=O)NCC(=O)Nc2ccc(-c3nc4ccccc4s3)cc2)cc1	Shiga toxin inh 123, Cycloheximide cs 38 (no result: Pf growth 96h)
Cc1ccc(C)c(N=Nc2ccc(O)c3ncccc23)c1	Shiga toxin inh 151, HCMV inh -84, Pf growth 96h inconclusive, Pf growth 48h 2.1µM, Cycloheximide cs 43
O=C1CSC(c2cn(-c3ccccc3)nc2-c2cc3ccccc3o2)N1Cc1ccccc1 (configuration not stated)	Pf growth 96h 4.1µM (no result: Pf growth 48h)
O=C(COC(=O)c1ccc(F)c(S(=O)(=O)N2CCOCC2)c1)Nc1ccc(Cl)cn1	none (no result: Shiga toxin inh, Pf growth 96h, Pf growth 48h, Cycloheximide cs)
CC1CN(C(=O)CCS(=O)(=O)c2ccccc2)CC(C)O1 (configuration not stated)	none
COc1ccc(OC)c(C(=O)c2coc3ccc(O)cc23)c1	Shiga toxin inh 103.4, Pf growth 96h 10.4µM, Cycloheximide cs 25.4
O=C(Nc1cccc(F)c1)Nc1ccc2c(c1)CCC2	Shiga toxin inh 80.0, Pf growth 96h 1.65µM, Cycloheximide cs 24.5
CCOC(=O)c1c(C)[nH]c(O)c1C=Nc1ccc(C(F)(F)F)cc1	none
O=C(Nc1ccn(Cc2cccc3ccccc23)n1)c1cccnc1	HCMV inh -74.7, Pf growth 48h inconclusive
CCOc1ccc(C(=O)Nc2ccc(C(=O)OCc3cc(=O)n4ccsc4n3)cc2)cc1	none (no result: Shiga toxin inh, Pf growth 96h, Pf growth 48h, Cycloheximide cs)
Nc1nc2c3ccccc3nc(C3CC3)n2n1	none
Cc1nn2c(N3CCN(C)CC3)cc(C(C)(C)C)nc2c1-c1ccccc1	HCMV inh -67, Pf growth 96h 3.3µM, Pf growth 48h inconclusive
COc1cc(C(=O)C(=O)N2CCN(c3ccccc3)CC2)cc(OC)c1OC	none (no result: Shiga toxin inh, Pf growth 96h, Pf growth 48h, Cycloheximide cs)
COc1ccc(-c2nnc3n2N=C(c2cc(OC)ccc2OC)CS3)cc1	none (no result: HCMV inh, Pf growth 96h, Pf growth 48h)
C/C(=N\Nc1ccc(Cl)c(C(=O)O)c1)c1cc2ccccc2o1	Shiga toxin inh active, Cycloheximide cs 80
O=c1ccc(-c2ccccc2)nn1Cc1c(F)cccc1Cl	none (no result: Shiga toxin inh, Pf growth 96h, Pf growth 48h, Cycloheximide cs)
COCCn1c(SCC(=O)Nc2ccc(OC)cc2)nnc1-c1ccoc1C	HCMV inh inconclusive
CC(C)(C)N=Cc1cc(-c2ccccc2)sc1O	Shiga toxin inh 71, Pf growth 96h inconclusive, Cycloheximide cs 38 (no result: Pf growth 48h)
Clc1cccc(-n2ncc3c(NCCC4=CCCCC4)ncnc32)c1	none (no result: Shiga toxin inh, Pf growth 96h, Pf growth 48h, Cycloheximide cs)
COc1cc(NC(=O)c2ccccc2Cl)ccc1NC(=O)c1cccs1	Shiga toxin inh 105, Cycloheximide cs 46
Cc1cc(Cl)ccc1OCC(=O)Nc1ccncc1	HCMV inh -60.5, Pf growth 96h inconclusive, Cycloheximide cs 27.0 (no result: Shiga toxin inh)
COc1ccc(C2CC(=O)n3nc(C45CC6CC(CC(C6)C4)C5)nc3S2)cc1OC (configuration not stated)	Pf growth 96h inconclusive
CC(C)(C)c1cc(NCc2ccccn2)n2ncc(-c3ccccc3)c2n1	Shiga toxin inh 97, Pf growth 96h inconclusive, Pf growth 48h inconclusive, Cycloheximide cs 51
COc1ccccc1CNC(=O)C1CCCN(S(=O)(=O)c2ccc3c(c2)CC(C)N3C(C)=O)C1 (configuration not stated)	HCMV inh inconclusive, Pf growth 96h inconclusive, Pf growth 48h inconclusive
COc1ccc(C(C(C(=O)c2cccs2)N2CCOCC2)N2CCOCC2)cc1OC (configuration not stated)	Pf growth 96h inconclusive, Cycloheximide cs 16
COc1ccccc1NC(=O)c1ccc(NC(=O)COC(=O)c2cncc(Br)c2)cc1	none (no result: Shiga toxin inh, Pf growth 96h, Pf growth 48h, Cycloheximide cs)
CCCCN1c2cc(C)c(O)cc2C(C(=O)OCC)C1C (configuration not stated)	Pf growth 48h 2.1µM
N#Cc1ccc(OCC(=O)N/N=C2/CC(c3ccccc3)Oc3ccccc32)cc1 (configuration not stated)	Pf growth 96h inconclusive
CCc1nc2c(OCc3ccc(OC(F)F)cc3)cccn2c1N(C)C(=O)c1ccco1	none (no result: Shiga toxin inh, Pf growth 96h, Pf growth 48h, Cycloheximide cs)
CSC(=NC#N)N1CCN(c2ccc(Cl)cc2)CC1	Shiga toxin inh 47, HCMV inh inconclusive, Cycloheximide cs 28
O=C1CC(O)(c2ccccc2)C(c2ccccc2)=C1c1ccccc1 (configuration not stated)	Pf growth 96h 12µM, Pf growth 48h 10µM
COC(=O)c1sc(-c2ccc(Cl)cc2)cc1NC(=O)COCC(=O)O	Pf growth 48h 2.1µM
COc1cc(NC(=O)c2cc3cccc(OC)c3o2)cc(C(=O)Nc2cccc(C(F)(F)F)c2)c1	Pf growth 96h 10.4µM, Pf growth 48h 13.1µM
Clc1ccc(CN2C3=NCCCN3c3ccccc32)cc1Cl	HCMV inh -84, Pf growth 48h inconclusive
Cc1ccc(O)c(CNc2ccccn2)c1	Shiga toxin inh 101
CC(NS(=O)(=O)c1ccc2c(c1)CCN2C(=O)CCCC(=O)O)c1ccccc1 (configuration not stated)	none (no result: Shiga toxin inh, Pf growth 96h, Pf growth 48h, Cycloheximide cs)
Clc1cccc(Cl)c1COn1nnc2ccccc21	Pf growth 96h inconclusive, Cycloheximide cs 25 (no result: Pf growth 48h)
Cc1cccc(Cn2cnc3c(NS(C)(=O)=O)c(C)c(C)cc32)c1	Pf growth 96h inconclusive, Pf growth 48h inconclusive
O=C(OCC(=O)c1c[nH]c2ccccc12)C1=COCCO1	Shiga toxin inh 74, Cycloheximide cs 37
COC(=O)CN1CCN(C(c2ccccc2)c2ccccc2)CC1	none
Cc1cccc(NC(=O)CSc2nc3ccc(NC(=O)c4ccccc4)cc3s2)c1	none (no result: Shiga toxin inh, Pf growth 96h, Pf growth 48h, Cycloheximide cs)
CCc1cc(=O)oc2c3c(cc(OCC(=O)NCCCCCC(=O)O)c12)OC(C)(C)CC3	Pf growth 96h inconclusive, Pf growth 48h inconclusive
Cc1cc(C)c(C(=O)C(C)OC(=O)c2ccc(Cl)nc2)cc1C (configuration not stated)	none
CCOCC(=O)Nc1cc(C)on1	Pf growth 96h inconclusive
CCC(CO)Nc1ncnc2c1cnn2-c1ccc(OC)cc1 (configuration not stated)	Shiga toxin inh 53, Cycloheximide cs 37 (no result: Pf growth 48h)
